The source of these data is PubChem BioAssay (NCATS).

The target of experiment [1] is Glutathione peroxidase 1 (Homo sapiens) (UniProt P07203). Kind of experiment: Primary qHTS Assay for Inhibitors of Recombinant Selenoprotein Glutathione Peroxidase 1 (GPX1) (AID 1845191). For activity, negative = inhibition: % is set by controls: 0 for no effect and ±100 for the full control effect. Note: nearly all actives have a fitted effect of over 65% in size. In a few lines: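 GR-coupled assay: compounds preincubated 30 min at room temperature with GPX1, then reaction started with CHP; final 10 nM GPX1, 1 mM GSH, 0.5 mM CHP, 0.5 mM NADPH, 100 nM GR, 0.01% BSA, pH 7.5 Tris buffer. NADPH fluorescence (340/450 nm) read at 0 and 15 min.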

The target of experiment [2] is Phospholipid hydroperoxide glutathione peroxidase GPX4 (Homo sapiens) (UniProt P36969). Nature of the experiment: Primary qHTS Assay for Inhibitors of Recombinant Selenoprotein Glutathione Peroxidase 4 (GPX4) (AID 1845192). For activity change, negative = inhibition: series mostly up to about 50 µM; % is set by controls: 0 for no effect and ±100 for the full control effect. Note: nearly all actives have a fitted effect of over 65% in size. In a few lines:
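GR-coupled assay: recombinant GPX4 preincubated 30 min with compound at room temperature; final 200 nM GPX4, 1 mM GSH, 0.5 mM cumene hydroperoxide, 0.5 mM NADPH, 100 nM GR, 0.01% BSA, pH 7.5 Tris. NADPH fluorescence (340/450 nm) read at 0 and 15 min.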

The target in experiment [3] is Luciferin 4-monooxygenase (Photinus pyralis) (UniProt P08659). Kind of experiment: Primary firefly luciferase (FLuc) qHTS assay for identification of artifact compounds. (AID 1845220).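 For activity change, negative = inhibition: series mostly up to about 54 µM; plate controls were DMSO vehicle for no effect and no enzyme for full effect.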 Note: nearly all actives have a fitted effect of over 60% in size. In a few lines:
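Enzymatic FLuc inhibition assay: compounds pre-exposed to luciferin/ATP (10 uM each) for 15 min, then purified P. pyralis enzyme at 10 nM added. Read-out: luminescence at 5 min.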
(Quantitative high-throughput screening tests each substance at several concentrations.)

The nature of experiment [4]: Primary fluorescence-based thiol-reactive (MSTI) qHTS assay for identification of artifact compounds. (AID 1845221).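 For activity change, negative = thiol reactive: series mostly up to about 54 µM; thiol-reactive compounds lower the probe fluorescence signal.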 Note: nearly all actives have a fitted effect of over 65% in size. Note: potency is the fitted concentration of half-maximal effect. In outline:
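Thiol-reactive compounds detected by quenching of 4 uM MSTI fluorescence (525/598 nm) after 1 h room-temperature dark incubation in PBS pH 7.4, 2% DMSO. qHTS titration; percent inhibition Hill-fitted against Acetyl-MSTI/MSTI controls.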

Experiment [5] relates to Nanoluciferase (engineered Oplophorus gracilirostris luciferase). Nature of the experiment: Primary Nanoluciferase (NLuc) qHTS assay for identification of artifact compounds. (AID 1845222).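 Note: NLuc secreted into diluted conditioned medium of S16 cells; series mostly up to about 54 µM; 0% = DMSO and -100% = no enzyme.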 In outline: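 S16 cell supernatant NLuc, 1:55; cpds qHTS; 15 min RT dark; Nano-Glo substrate 1:100, 5 min; luminescence; Hill fit of % inhibition.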
A short description of experiment [6]: Primary redox qHTS assay for identification of artifact compounds. (AID 1845223).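 Note: 0% = DMSO and 100% = reference compound.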 In outline:
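Amplex Red (25 uM) and HRP (250 mU/mL) in HBSS, with compounds for 15 min, then 250 uM DTT for 30 min, room temperature, dark. Fluorescence 525/598 nm read; normalized to DMSO and 10 uM DA3003; Hill fit.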

SMILES strings stand for the structures. A number with no mark means an inactive call. Inconclusive results are not listed. The source made the active and inactive calls. Calls come from the whole dose curve; as a rule, active = well fitted curve in the direction sought with a large enough effect; inconclusive = small, poorly fitted or top-dose-only effect, or another doubt; inactive = no such curve, though single readings can be large; an effect the other way counts as inactive or inconclusive. Where a SMILES comes first, the peptide text is derived from it. Bridges are numbered along the chain shown (N, C = ends). [ ]: non-standard residue; d: D form. NMeY = CN[CH](Cc1ccc(O)cc1)C(=O)O

Chain of Phospholipid hydroperoxide glutathione peroxidase GPX4 (Homo sapiens) (P36969 whole entry, looked up): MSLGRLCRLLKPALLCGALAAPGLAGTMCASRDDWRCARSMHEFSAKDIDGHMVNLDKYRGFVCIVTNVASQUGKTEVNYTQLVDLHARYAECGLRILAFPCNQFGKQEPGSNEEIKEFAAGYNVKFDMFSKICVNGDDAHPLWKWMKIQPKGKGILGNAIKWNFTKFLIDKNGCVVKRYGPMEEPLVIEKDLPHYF
Chain of Glutathione peroxidase 1 (Homo sapiens) (P07203 whole entry, looked up): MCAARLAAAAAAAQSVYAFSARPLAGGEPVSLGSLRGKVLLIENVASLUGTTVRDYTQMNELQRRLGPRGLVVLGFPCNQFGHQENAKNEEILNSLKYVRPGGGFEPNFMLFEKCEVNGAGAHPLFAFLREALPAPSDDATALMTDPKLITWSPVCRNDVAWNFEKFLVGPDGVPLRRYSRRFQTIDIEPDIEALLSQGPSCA

For `C[C@@H]1O[C@@H](O[C@H]2[C@H](O)[C@@H](O)[C@H](OC3CCC4(C)C5CCC(C)(C(CO)OC6OC(CO)C(O)C(O)C6O)CC5=CCC4C3(C)C)O[C@@H]2CO)[C@H](O)[C@H](O)[C@H]1O` (stereo partly specified), the Potency result in experiment [1], in experiment [2], in experiment [3], in experiment [4], in experiment [5] and in experiment [6] was “inactive” throughout.

Regarding `CC(=O)O[C@H]1C[C@@](O)(C(C)C)C2[C@@H](OC(=O)c3ccc(O)cc3)C[C@@]3(C)O[C@H]3C[C@]21C` (stereo partly specified), the Potency entry in experiment [1], in experiment [2], in experiment [3], in experiment [4], in experiment [5] and in experiment [6] was “inactive” throughout.

Turning to `CCC(C)C1NC(=O)C2CCCN2C(=O)C(NC(C)=O)C(C)OC(=O)C(Cc2ccc(OC)cc2)N(C)C(=O)C2CCCN2C(=O)C(C(C)C)NC1=O` (stereo unspecified) (Ac-TPIVP[NMeY](Me); ester 1-C; configuration not given here), the Potency entry in experiment [1], in experiment [2], in experiment [3], in experiment [4], in experiment [5] and in experiment [6] was “inactive” throughout.

Take `OCCc1ccc(O[C@@H]2O[C@H](CO)[C@@H](O)[C@H](O)[C@H]2O)cc1`: the Potency entry in experiment [1], in experiment [2], in experiment [3], in experiment [4], in experiment [5] and in experiment [6] was “inactive” each time.

As for `Nc1nc2c(ncn2[C@@H]2O[C@@H]3COP(=O)(O)O[C@H]3[C@H]2O)c(=O)[nH]1`, the Potency result in experiment [1], in experiment [2], in experiment [3], in experiment [4], in experiment [5] and in experiment [6] was “inactive” each time.

As for `COc1cccc(-c2cc(NCc3ccc4c(c3)OCO4)nc(N)n2)c1`, the Potency result in experiment [1], in experiment [2], in experiment [3], in experiment [4], in experiment [5] and in experiment [6] was “inactive” throughout.

As for `Cc1cccc(C)c1OCc1cc(C(=O)N2CCC(c3ccncc3)CC2)no1`, the Potency result in experiment [1], in experiment [2], in experiment [3], in experiment [4], in experiment [5] and in experiment [6] was “inactive” each time.

Consider `CC1(C)CC(NC(=O)C(=O)Nc2ccc(Br)cc2)CC(C)(C)N1`, for which the Potency entry in experiment [1], in experiment [2], in experiment [3], in experiment [4], in experiment [5] and in experiment [6] was “inactive” in each case.

In the case of `CC(C)(C)CCN1C[C@@H]2C(CNC(=O)c3cc(Cl)cc(Cl)c3)[C@@H]2C1` (stereo partly specified), the Potency entry in experiment [1], in experiment [2], in experiment [3], in experiment [4], in experiment [5] and in experiment [6] was “inactive” each time.

Regarding `O=C(O)C(O[C@@H]1O[C@H](CO[C@@H]2O[C@H](CO)[C@@H](O)[C@H](O)[C@H]2O)[C@@H](O)[C@H](O)[C@H]1O)c1ccccc1` (stereo partly specified), the Potency result in experiment [1], in experiment [2], in experiment [3], in experiment [4], in experiment [5] and in experiment [6] was “inactive” each time.

With `CC(=O)O[C@@H]1[C@@H](OC(=O)/C=C/c2ccccc2)[C@@H](OC(C)=O)[C@H](O[C@H]2[C@@H]3C=CO[C@@H](O[C@@H]4O[C@H](CO)[C@@H](O)[C@H](O)[C@H]4O)[C@@H]3[C@@]3(CO)O[C@@H]23)O[C@H]1C`, the Potency result in experiment [1], in experiment [2], in experiment [3], in experiment [4], in experiment [5] and in experiment [6] was “inactive” each time.

For the compound `CC1(C)CC2C(C1)C(C)(O)C13CC1(COC3=O)C2O` (stereo unspecified), the Potency entry in experiment [1], in experiment [2], in experiment [3], in experiment [4], in experiment [5] and in experiment [6] was “inactive” each time.

Consider `O=C(Nc1ccccc1-c1cn2c(CN3CCNCC3)csc2n1)c1ccc2ccccc2n1`, for which the Potency result in experiment [1], in experiment [2], in experiment [3], in experiment [4], in experiment [5] and in experiment [6] was “inactive” in each case.

Turning to `O=C(/C=C\c1ccc(O)cc1)N[C@@H](Cc1ccc(O)cc1)C(=O)O`, the Potency result in experiment [1], in experiment [2], in experiment [3], in experiment [5] and in experiment [6] was “inactive” in each case. Also, the Potency in experiment [4] is 6.56 µM (active).

As to `CCN(Cc1cccnc1)C(=O)CN(c1ccc(OC)nc1)S(=O)(=O)c1ccccc1C`, the Potency result in experiment [1], in experiment [2], in experiment [3], in experiment [4], in experiment [5] and in experiment [6] was “inactive” throughout.

Take `CC(=O)O[C@@H]1c2c3c(cc(O)c2C(=O)O[C@@H]1C)O[C@@]1(C)[C@@H](O)C[C@H]2C(C)(C)C(=O)C=C[C@]2(C)[C@@H]1C3`: the Potency entry in experiment [1], in experiment [2], in experiment [3], in experiment [4], in experiment [5] and in experiment [6] was “inactive” throughout.

As to `Cc1cccc2c1NC(=O)C2(c1ccc(O)cc1)c1ccc(O)cc1`, the Potency result in experiment [1], in experiment [2], in experiment [3], in experiment [4], in experiment [5] and in experiment [6] was “inactive” throughout.

Consider `C[C@@H]1O[C@@H](O[C@H]2[C@H](O[C@H]3[C@H](O)[C@@H](C(=O)O)O[C@@H](O[C@H]4CC[C@@]5(C)C(CC[C@]6(C)C5CC[C@]57OC[C@@]8(CCC(C)(C)CC85)[C@H](O)C[C@]76C)C4(C)C)[C@@H]3O[C@@H]3O[C@H](CO)[C@@H](O[C@@H]4OC[C@@H](O)[C@H](O)[C@H]4O)[C@H](O)[C@H]3O)O[C@H](CO)[C@H](O)[C@@H]2O)[C@H](O)[C@H](O)[C@H]1O` (stereo partly specified), for which the outcome in experiment [1] is “inactive [at 9.52 µM]”; in experiment [2], “inactive [at 9.73 µM]”. The activity change, negative = inhibition in experiment [3] was 0.267% [at 11.6 µM]. For the same compound, in experiment [4], the activity change, negative = thiol reactive is 330% [at 11.5 µM]. Besides, the activity, negative = inhibition in experiment [5] was 0% [at 11.6 µM]. Moreover, the redox activity (% of DA3003) in experiment [6] was 15% [at 11.5 µM].

As for `CC(=O)O[C@@H]1[C@@H](O)[C@H](C)O[C@@H](O[C@H]2[C@@H]3C=CO[C@@H](O[C@@H]4O[C@H](CO)[C@@H](O)[C@H](O)[C@H]4O)[C@@H]3[C@@]3(CO)O[C@@H]23)[C@@H]1OC(=O)/C=C/c1ccccc1`, the Potency entry in experiment [1], in experiment [2], in experiment [3], in experiment [4], in experiment [5] and in experiment [6] was “inactive” throughout.

As to `Cn1cc(-c2ccc3nnc(Sc4ccc5nn(C)cc5c4)n3n2)cn1`, the Potency entry in experiment [1], in experiment [2], in experiment [3], in experiment [4], in experiment [5] and in experiment [6] was “inactive” each time.

On to `Cc1cc(C)c(Nc2ccnc(Nc3ccc(C#N)cc3)n2)c(C)c1`, for which the Potency result in experiment [1], in experiment [2], in experiment [3], in experiment [4], in experiment [5] and in experiment [6] was “inactive” each time.
